The results in this text go back to ChEMBL document CHEMBL3988442, “University of Dundee, Small-Polar-MMV Screening Library” (2021).

Molecules are shown by their SMILES. Out of some 53,000 compounds screened, about 900 (1.7%) showed an effect of 50% or more. The full list was thinned out, with strong results kept by preference.

The assay concerns Mycobacterium tuberculosis. The experiment in a line: Cornell - Phenotypic assay to identify agents that inhibit growth of Mycobacterium tuberculosis. Also on record: scale not given: direction of the effect not stated beside the values. The conditions noted are these: 10 mM as filed; unlikely as a test dose. The class given is functional.
`CC(C)c1cc(C(=O)N2CCN(c3ncc4c(n3)CCOC4)CC2)on1`: the “Percent Effect” value was -0.8267%.

As for `CS(=O)(=O)N1CCOCC12CCN(Cc1ccc(F)cc1)CC2.O=C(O)C(F)(F)F`, the “Percent Effect” value was 10.73%.

`Cc1cc(NC(=O)NCc2nccn2C)ccc1OC(C)C`: the “Percent Effect” value is on record as 35.97%.

For `COc1ccccc1N1CCC(CNCc2cccc(O)c2)C1` (stereo unspecified), the “Percent Effect” value was 38.06%.

`CC(C)(O)C1CCCN(C(=O)Nc2nc(-c3ccccc3)ns2)C1` (stereo unspecified): the “Percent Effect” value is 24.52%.

`O=C(NCc1ccc(F)cc1)N1CCC(C2OCCO2)CC1`: the “Percent Effect” value was determined as 9.763%.

Regarding `COc1cc(-c2cc(N)ncn2)cc(OC)c1OC`, the “Percent Effect” value turned out to be 14.69%.

For the compound `CCC(=O)N1CCC(c2nc(N3CCCC3)ncc2S(C)(=O)=O)CC1`, the “Percent Effect” value was determined as -19.63%.

On to `Cc1csc(C(Cc2ccsc2)NC(=O)CN(C)Cc2cccnc2)n1.Cl` (stereo unspecified), for which the “Percent Effect” value worked out at 14.48%.

For `CCNC(=O)C1CCN(c2nccc(C3CCCC3)n2)C1` (stereo unspecified), the “Percent Effect” value is given as 13%.

In the case of `COCC(=O)N(Cc1ccc2[nH]ccc2c1)C1CC1`, the “Percent Effect” value was 26.94%.

Take `CN1CCN(C(=O)CCn2nnc3ccccc32)CC(C(N)=O)C1` (stereo unspecified): the “Percent Effect” value was 53.1%.

Take `Fc1ccccc1-c1cccc(C2CCCN(C3CCOCC3)C2)n1` (stereo unspecified): the “Percent Effect” value is 36.89%.

As for `CC(C)[C@H](N)C(=O)N1CCSc2ccccc2C1.Cl`, the “Percent Effect” value was 15.34%.

With `CC(=O)Nc1nc(CN2CCn3c(C)nnc3C2)cs1`, the “Percent Effect” value came out at -12.41%.

As to `N#Cc1cccc(OCCN2CCNC(=O)C2c2cccs2)c1` (stereo unspecified), the “Percent Effect” value worked out at 15.41%.

Consider `CCCn1cc(-c2cc(-c3cnc(OC)nc3)c(C#N)c(N)n2)c(C)n1`, for which the “Percent Effect” value is listed as 56.67%.

In the case of `CCC(CO)NC(=O)Nc1ccc(OCC(F)(F)F)c(C)c1` (stereo unspecified), the “Percent Effect” value is -5.78%.

For the compound `Cc1nc(C)n(CC2CN(CC(=O)NC3CCCC3)CCO2)n1` (stereo unspecified), the “Percent Effect” value is given as -1.047%.

Take `CN1C(=O)CCCC12CCCN(Cc1cccs1)C2.O=C(O)C(F)(F)F` (stereo unspecified): the “Percent Effect” value is 15.82%.

Consider `Cc1nc(Nc2cnccn2)cc(C2CCN(CCO)C2)n1.O=CO` (stereo unspecified), for which the “Percent Effect” value was -24.26%.

`Cc1noc(C)c1CN(C)Cc1csc(-c2ccc(C(C)C)cc2)n1`: the “Percent Effect” value worked out at 63.13%.

For `COc1cccc(CNCc2cccc(Cl)c2)c1O`, the “Percent Effect” value came to 2.888%.

For `CN(Cc1nnc(C2CC2)n1C)C1CCN(Cc2ccccc2)C1` (stereo unspecified), the “Percent Effect” value came out at 104.3%.

In the case of `Cc1cs/c(=N\C(=O)Cn2nc(N3CCOCC3)ccc2=O)[nH]1`, the “Percent Effect” value is 32.69%.

Consider `CN(C)C(=O)[C@@H]1CCO[C@@H]2CCN(Cc3ccccc3)C[C@@H]21.O=C(O)C(F)(F)F`, for which the “Percent Effect” value amounted to 104.8%.

Take `Cc1nn(C)c2nc(-c3ccccn3)nc(NC[C@@H]3CCCO3)c12`: the “Percent Effect” value is reported as 21.74%.

For the compound `CN(C(=O)c1ccon1)[C@@H]1CCC[C@@H](Oc2ccccc2)[C@@H]1O`, the “Percent Effect” value was determined as -13.46%.

As to `CC(=O)N1CCC2(C1)CN(S(=O)(=O)c1ccccc1)C2`, the “Percent Effect” value amounted to 13.22%.

Take `Cc1cccc(CNC(=O)NCC2CCN(Cc3ncc[nH]3)C2)c1` (stereo unspecified): the “Percent Effect” value was found to be 26.47%.

Consider `CC(C)c1cc(NC(=O)CN2CCC(N3CCNC3=O)CC2)on1`, for which the “Percent Effect” value is recorded as 6.075%.

On to `O=C(O)c1csc(S(=O)(=O)Nc2c(F)cccc2-n2cccn2)c1`, for which the “Percent Effect” value is -80.25%.

On to `Cc1ccccc1OCC1CCCN(c2cc(N)nc(N)n2)C1` (stereo unspecified), for which the “Percent Effect” value worked out at 79.75%.

For the compound `Cc1noc(COCC(=O)Nc2ccc(Br)c(C)n2)n1`, the “Percent Effect” value is given as 11.41%.

As to `O=C(CC1CC1)N1CCN(Cc2ccncc2)c2ncccc2C1.O=C(O)C(F)(F)F.O=C(O)C(F)(F)F`, the “Percent Effect” value stood at 7.793%.

As for `Cc1nc2c(c(C)c1CC(=O)Nc1ccnn1C(C)C)c(=O)[nH]n2C`, the “Percent Effect” value worked out at -6.05%.

For `Cc1cncc(C2CCN(Cc3ccsc3)CC2)n1`, the “Percent Effect” value is 41.74%.

Take `COC(=O)c1cc(OCC2CCC2)cc(C(=O)N[C@H]2CCCC[C@@H]2O)c1`: the “Percent Effect” value was 13.96%.

As to `CCCN(CC1CC1)C(=O)Cn1ccccc1=O`, the “Percent Effect” value was 23.77%.

For the compound `CC(C)C[C@H](N)COc1cccc(F)c1Oc1ccc(Cl)cc1`, the “Percent Effect” value stood at 107.4%.

For `COCCC(=O)N(CCC#N)c1ccc2c(c1)OCCO2`, the “Percent Effect” value is on record as 0.8387%.

On to `CNC(=O)c1cccc(CC2COCCN(Cc3ccc(C)o3)C2)n1` (stereo unspecified), for which the “Percent Effect” value came to 0.6767%.

Turning to `Cc1ccc(CSc2nc(N)cc(NCCC(=O)N3CCCC3)n2)cc1`, the “Percent Effect” value is reported as 88.28%.

In the case of `CCOc1cc(C(=O)N2CCCC(c3noc(C)n3)C2)ccc1OC` (stereo unspecified), the “Percent Effect” value is 13.87%.

In the case of `c1nc(-c2nc(C3CCOC3)no2)cs1` (stereo unspecified), the “Percent Effect” value was found to be -30.96%.

`Cc1cnn(CC2CCCN2CC(=O)Nc2cc(C(C)(C)C)no2)c1` (stereo unspecified): the “Percent Effect” value is given as 16.98%.

In the case of `CC(c1nc(C(C)(C)C)no1)N1CCN(CC(=O)N2CCOCC2)CC1` (stereo unspecified), the “Percent Effect” value is given as 7.513%.

On to `Cc1ccc2c(CC(=O)N(C)CCN(C)C)c(C)[nH]c2c1C.O=C(O)CC(O)(CC(=O)O)C(=O)O`, for which the “Percent Effect” value is 8.878%.

Turning to `CCn1nc(C)c(CNC(=O)c2nnc3ccccc3n2)c1C`, the “Percent Effect” value was 7.838%.

Regarding `O=C(Nc1cccs1)NC(CCCO)c1ccccc1` (stereo unspecified), the “Percent Effect” value was found to be 101.4%.

As for `Cc1nccc(C2(C)CCCNC2)n1.Cl.Cl` (stereo unspecified), the “Percent Effect” value is given as -29.52%.
